Exocytosis inh – LAMP-1 surface exposure blockers, TALL-104 cells – cell-based, flow cytometry, MLPCN library, primary screen. TALL-104 LAMP-1 surface exposure; cells stimulated with thapsigargin and PMA. inhibition, % at 10 µM. actives 0.66% (n = 360,000). AID 651702, 2012;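 active = inhibition above about 55%, limit read from the data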
GC-A act – GC-A stimulated cGMP production enhancers – HEK293 GC-A cells, cGMP TR-FRET, EC30 ANP, primary screen | Atrial natriuretic peptide receptor 1 (Homo sapiens), P16066 | 0% at EC30 ANP, 100% saturating ANP | activation, % at 10 µM | actives 0.14% (n = 370,000); in the data active = activation above about 40%
Target sequence (P16066 whole entry, looked up): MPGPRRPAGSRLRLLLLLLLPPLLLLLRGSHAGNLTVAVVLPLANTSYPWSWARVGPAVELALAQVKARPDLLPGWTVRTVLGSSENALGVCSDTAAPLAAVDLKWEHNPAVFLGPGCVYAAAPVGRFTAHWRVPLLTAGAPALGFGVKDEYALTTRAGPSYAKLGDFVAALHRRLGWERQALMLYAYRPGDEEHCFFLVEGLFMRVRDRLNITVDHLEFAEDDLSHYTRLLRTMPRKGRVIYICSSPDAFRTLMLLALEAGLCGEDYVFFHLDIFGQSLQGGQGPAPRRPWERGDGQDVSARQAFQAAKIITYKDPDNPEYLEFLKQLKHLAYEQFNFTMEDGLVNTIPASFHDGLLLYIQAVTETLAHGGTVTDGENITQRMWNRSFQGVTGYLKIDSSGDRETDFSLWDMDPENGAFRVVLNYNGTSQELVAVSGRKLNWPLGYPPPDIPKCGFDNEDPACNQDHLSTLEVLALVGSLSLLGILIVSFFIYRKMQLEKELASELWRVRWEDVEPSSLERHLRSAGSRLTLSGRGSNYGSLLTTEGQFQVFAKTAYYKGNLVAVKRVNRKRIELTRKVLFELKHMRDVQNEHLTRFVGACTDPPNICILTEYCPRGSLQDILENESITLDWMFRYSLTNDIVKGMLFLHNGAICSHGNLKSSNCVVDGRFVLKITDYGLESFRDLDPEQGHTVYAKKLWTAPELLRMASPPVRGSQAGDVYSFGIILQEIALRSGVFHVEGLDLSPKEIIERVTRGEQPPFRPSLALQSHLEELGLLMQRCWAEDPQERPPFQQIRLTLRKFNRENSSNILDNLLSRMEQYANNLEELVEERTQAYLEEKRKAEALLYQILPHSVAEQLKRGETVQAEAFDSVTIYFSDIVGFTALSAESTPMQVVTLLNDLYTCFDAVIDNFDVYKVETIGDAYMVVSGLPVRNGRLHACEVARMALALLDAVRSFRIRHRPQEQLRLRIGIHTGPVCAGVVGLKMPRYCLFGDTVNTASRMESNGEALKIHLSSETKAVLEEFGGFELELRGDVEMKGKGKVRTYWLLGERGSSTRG
Myeloid diff 2 – induction of myeloid progenitor differentiation, primary screen, cell-based, flow cytometry, MLPCN library; calls only at 10 µM; actives 1% (n = 360,000); ER-HoxA9 myeloid progenitors, lysozyme-GFP differentiation;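 active = normalized GFP-positive differentiation at or above the plate's own cutoff, the solvent-only control mean plus 3 SD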;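 also: cells exposed to compound for four days before flow analysis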
GC-B act – human GC-B receptor activators, primary screen, HEK293 GC-B cells, cGMP TR-FRET, EC30 CNP. 0% at EC30 CNP, 100% saturating CNP. activation, % at 10 µM. actives 0.11% (n = 370,000);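 active = activation at 10 µM reaching about 35% in either raw or pattern-adjusted values, limit read from the data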
Granule exo CP1 – inhibitors of lytic granule exocytosis, confirmation, TALL-104 cells, flow cytometry, Cherry Pick01 | shares compounds with Exocytosis inh | inhibition, % at 10 µM | AID 651954, 2012 | LAMP-1 externalization; stimulated with PMA plus thapsigargin | actives 11% (n = 1,500); in the data active = inhibition above about 60%;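 also: 0% = stimulated vehicle wells and 100% = unstimulated wells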
The depositor's hits bear a star; i = inactive; u = inconclusive; x = no result given. Rows were chosen to be rich in hits. Some 1.8% of all compounds tested hit in one or more screens of this group.

SMILES	Exocytosis inh	GC-A act	Myeloid diff 2	GC-B act	Granule exo CP1
O=C1CC/C=C\C[C@@H](CC(=O)N(CCO)Cc2ccccc2)C(=O)N[C@H](Cc2ccccc2)CO1	81*	0	i	6	-15
COCCn1c(SC(C)C(=O)NCC2CCCO2)nc2sc3c(c2c1=O)CCC3 (stereo not given)	59*	0	i	-1	-13
COC(=O)C1CN(Cc2ccc(Cl)cc2)CCS(=O)(=O)N1Cc1cn(Cc2ccc(Cl)cc2)nn1 (stereo not given)	x	-14	x	-8	x
COc1ccc(/C=N/NC(=O)CSc2n[nH]c(=O)[nH]c2=O)cc1	6	2	i	0	x
COc1ccc(NC2=Nc3ccccc3N3C2=Nc2c(c(C)nn2-c2ccc(C)cc2)C3c2cccnc2)cc1 (stereo not given)	10	7	i	-6	x
O=C(O)CSc1cc(NS(=O)(=O)c2cccc([N+](=O)[O-])c2)c2ccccc2c1O	75*	-2	i	1	-1
COC(=O)[C@H](C(C)C)N(Cc1cn(Cc2ccc(C)cc2)nn1)S(=O)(=O)c1ccc(F)cc1Br	x	-1	x	0	x
COc1cc(CN2CCC(C(=O)NCCC(C)C)CC2)ccc1OCc1ccccc1	63*	0	i	-6	-12
CN(C=O)c1cc([N+](=O)[O-])ccc1OCc1ccccc1	0	2	i	3	x
CC(COc1ccc(C#N)c(F)c1)CN1CCC(C(O)(c2ccccc2)c2ccccc2)CC1 (stereo not given)	x	-20	x	-14	x
CCOC(=O)C1c2cccc(O)c2CCN1C(C)=O (stereo not given)	114*	-2	i	-5	-13
CNC(=O)c1cccc(NC(=O)c2ccccc2OCc2ccccc2)c1	63*	14	i	15	-5
O=C(Cc1cccs1)Nc1cccc(-c2nc3cc4ccccc4cc3[nH]2)c1	66*	1	i	9	21
Cc1ccc(Cl)cc1N(CC(=O)Nc1cccc(N(C)S(C)(=O)=O)c1)S(C)(=O)=O	-2	-1	i	0	x
CCCCCCNCC(=O)N1CCC(Cc2ccccc2)CC1	70*	2	u	0	-13
O=C(CCN1CCN(c2ccccc2)CC1)c1ccc(Br)cc1	56*	40*	i	0	12
O=C(NCCc1ccc(Cl)cc1)C1CCN(S(=O)(=O)c2ccc(Br)s2)CC1	65*	-2	i	-3	-13
COc1ccc(OC)c(NC(=O)c2cc(-c3cc(Cl)ccc3O)n[nH]2)c1	90*	11	i	7	58
O=C(Nc1nc(-c2nc3ccccc3s2)cs1)c1ccc(S(=O)(=O)N2CCOCC2)cc1	62*	3	i	-9	8
CC(C)Cc1ccc(C(C)CC2=CCC(CN(C)C)C2=O)cc1 (stereo not given)	66*	-16	u	-14	-4
Cc1cccc(C)c1NC(=O)C(c1ccccc1OC(F)(F)F)N1CCN(C)CC1 (stereo not given)	0	-1	i	-1	x
O=C(CCCc1c[nH]c2ccccc12)NCCc1c[nH]c2ccccc12	80*	-2	i	3	-14
COc1ccccc1OCC(=O)Nc1sc2c(c1C(N)=O)CCC2	1	0	i	0	x
CCOC(=O)C1(CCOc2ccccc2)CCN(Cc2ccc(OC)cc2)CC1	80*	-3	i	-4	-3
CCOC(=O)[C@@]12CCC3=C1N(CCC3)C(=O)[C@H](CC(=O)NCC13CC4CC(CC(C4)C1)C3)C2	x	-1	x	3	x
SMILES	Exocytosis inh	GC-A act	Myeloid diff 2	GC-B act	Granule exo CP1
O=C(CCl)NC1CCCCN(Cc2ccc(OC(F)(F)F)cc2)C1=O (stereo not given)	x	1	x	8	x
N#CCCCc1cn(-c2nc3ccccc3s2)nn1	-2	2	i	4	x
O=C(Nc1ccccc1)c1cc(C2CCCN(C(=O)c3cccs3)C2)on1 (stereo not given)	3	3	i	-4	x
N=c1n(CC(=O)c2ccc(Br)s2)c2ccccc2n1Cc1ccccc1	77*	-16	i	-1	45
COc1ccc(Oc2cc(F)nc(N)n2)cc1	2	-1	i	-2	x
COC(=O)[C@H](CC(C)C)N1Cc2nnn(CC3CCCCC3)c2-c2ccccc2S1(=O)=O	x	1	x	4	x
O=C(CSCc1ccc(F)cc1)N1CCN(c2ccc(F)cc2)CC1	-1	-5	i	-1	x
CC(=O)O[C@]1(C(C)=O)CC[C@H]2[C@@H]3C=C(Cl)C4=CC(=O)[C@@H]5C[C@@H]5[C@]4(C)[C@H]3CC[C@@]21C	-4	-6	i	-22	x
CC(=O)Nc1cc(-c2ccccc2)cn2c(-c3ccc(F)c(Cl)c3)cnc12	41	-6	i	10	x
COc1cc(CN(C)CC2CCCN(CCc3ccccc3F)C2)cc(Cl)c1OC (stereo not given)	56*	-19	i	-14	-4
O=C1c2ccccc2C(Nc2ccc3c(c2)OCCO3)N1Cc1ccc2c(c1)OCO2 (stereo not given)	0	4	i	-2	x
CC(C)NC(=O)N[C@@H]1C[C@@H]2O[C@@H](CO)CC[C@@H]2O[C@@H]1CCc1ccc(-c2ccccc2F)cc1	x	15	x	-8	x
CCN1Cc2nnn(Cc3ccc(C)cc3)c2-c2ccccc2S1(=O)=O	x	2	x	8	x
COc1cc(CNCCCN2CCOCC2)cc(Br)c1OCc1ccc(Cl)cc1	58*	2	x	-11	27
COc1ccc(Br)cc1CNC(=O)C1CCCN(S(=O)(=O)N2CC(C)CC(C)C2)C1 (stereo not given)	70*	-6	i	-3	-5
COc1ccc(C2C(C(=O)Nc3cc(OC)ccc3OC)CCC(=O)N2c2ccc(OC)cc2)cc1 (stereo not given)	x	-3	x	0	x
O=C(c1ccccc1)N1CC[C@H]2[C@H](CCCN2Cc2cc(F)cc(F)c2)C1	x	3	x	2	x
CCOc1cccc(CN(C)CC2CCCN(CCc3ccc(Cl)cc3)C2)c1O (stereo not given)	76*	-16	i	-8	-2
COc1cc(NC(=O)c2cccs2)c(OC)cc1NC(=O)CCC(=O)Nc1cccc2ncccc12	60*	-4	i	2	-3
COc1cccc(C(=O)Oc2ccccc2/C=C\C(=O)c2cc3ccccc3o2)c1	86*	-2	u	-3	20
CC(C)n1nccc1N(Cc1ccc(Cl)cc1)S(=O)(=O)c1ccccc1	97*	-11	i	-4	2
CN(Cc1ccc2ccccc2c1)C(=O)c1ccc(C(F)(F)F)cc1	60*	-6	i	-4	-11
CCOC(=O)[C@@H]1[C@H]2COc3ccccc3[C@H]2N2C(=O)N(c3ccc(Cl)cc3)C(=O)[C@]12C	-15	3	i	-2	x

High-throughput results as filed in PubChem BioAssay.
